Where “and” joins values, the source holds several entries; their conditions need not be identical. Identical values can stand only once. Inconclusive results are not listed. Where a structure was tested more than once in an assay, its records may differ in their call. A number with no mark means an inactive call. Calls of active or inactive are those of the source. The call rests on the fitted dose curve; in most records, active means well fitted inhibition curve with a large enough effect; inconclusive means small, poorly fitted or top-dose-only effect; inactive means flat fitted curve, though single readings scatter.
On the % scale 0 is the no-effect control and ±100 the full control effect; potency means the concentration at half of the fitted maximal effect.

Test system in one assay: not listed separately
In words: Drug repurposing screens with cells derived from glioblastoma tumor samples (AID 1345199). Further: nearly all actives have a fitted effect of over 40% in size. Conditions: GBM patient neurospheres viability, ATP luminescence, 48 h; at 46.1 µM (top of the series); tumour line C. The method, boiled down: (§1)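 Four patient lines of CD133+ GBM neurospheres were screened at several concentrations; hits were retested in those lines plus three slower-growing GBM lines, using 48-hour treatment and ATP-based viability.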
Regarding `NCCCC(=O)O`, the activity, negative = cell killing was -16.7%.

Consider `CC1(C)S[C@@H]2[C@H](NC(=O)C(C(=O)Oc3ccc4c(c3)CCC4)c3ccccc3)C(=O)N2[C@H]1C(=O)O` (some centres not stated), for which the activity, negative = cell killing is 7.9%.

Turning to `C/C=C(/CC[C@@H](C)[C@H]1CC[C@H]2C3=CC[C@H]4[C@H](C)[C@@H](O)CC[C@]4(C)[C@H]3CC[C@]12C)C(C)C`, the activity, negative = cell killing is 9.21%.

Turning to `CCC(=O)Oc1ccc2c(c1)CC[C@@H]1[C@@H]2CC[C@]2(C)[C@@H](OC(=O)CC)CC[C@@H]12`, the activity, negative = cell killing is -12.6%.

For `O=S(O)CO`, the activity, negative = cell killing was -1.44%.

Take `CCC(CN)CC(C)CCNCC(O)CNCC(C)CC(CC)CN` (configuration not stated): the activity, negative = cell killing is -0.671%.

Turning to `CC#CCC(C)[C@H](O)/C=C/[C@@H]1[C@H]2C/C(=C/CCCC(=O)O)C[C@H]2C[C@H]1O` (some centres not stated), the activity, negative = cell killing is -5.69%.

For `CN1CCN(C2=Nc3ccccc3Cc3ccccc32)CC1`, the activity, negative = cell killing is -28.3%.

In the case of `CSCC[C@H](NC(=O)[C@H](Cc1ccc(OS(=O)(=O)O)cc1)NC(=O)[C@@H](N)CC(=O)O)C(=O)NCC(=O)N[C@@H](Cc1c[nH]c2ccccc12)C(=O)N[C@@H](CCSC)C(=O)N[C@@H](CC(=O)O)C(=O)N[C@@H](Cc1ccccc1)C(N)=O`, the activity, negative = cell killing is 9.45% and -3.35%.

`O=C(OCCO)c1ccccc1O`: the activity, negative = cell killing is -4.97%.

As to `O=P(O)(O)C(Sc1ccc(Cl)cc1)P(=O)(O)O`, the activity, negative = cell killing was -7.59%.

For the compound `CS(=O)(=O)OCCCNCCCOS(C)(=O)=O`, the activity, negative = cell killing was 2.38%.

Turning to `CC(=O)O[C@H]1CC[C@@]2(C)C(=CC[C@H]3[C@@H]4CC[C@H](C(C)=O)[C@@]4(C)CC[C@@H]32)C1`, the activity, negative = cell killing was -12%.

For `OCC(O)COc1ccc(Cl)cc1` (configuration not stated), the activity, negative = cell killing was -6.48%.

Turning to `Cc1cc(Nc2ccccc2C(=O)O)ccc1Cl`, the activity, negative = cell killing was -18%.

On to `CC#CCC(C)[C@H](O)/C=C/[C@@H]1[C@H]2c3cccc(CCCC(=O)O)c3O[C@H]2C[C@H]1O` (some centres not stated), for which the activity, negative = cell killing was -26.2%.

The same assay, now with this note: GBM patient neurospheres viability, ATP luminescence, 48 h; tumour line A.
With `CCC(C)C(C(=O)OCC[N+](C)(CC)CC)c1ccccc1` (configuration not stated), the Potency was 11.2 µM (active).

For the compound `CCCC1([C@H](O)C/C=C/[C@H]2[C@H](O)CC(=O)[C@@H]2CCCCCCC(=O)OC)CCC1`, the Potency was 20 µM (active).

Turning to `CCOC(=O)COc1ccc2c(C)c(CCN(CC)CC)c(=O)oc2c1`, the Potency is 12.6 µM (active).

As for `COc1cc2c(c(OC)c1OC)-c1c(cc3c(c1OC)OCO3)C[C@@H](C)[C@](C)(O)C2`, the Potency was 22.4 µM (active).

In the case of `COc1ccc(C(=O)Nc2ccccc2CCC2CCCCN2C)cc1` (configuration not stated), the Potency was 10 µM (active).

`COC[C@H](c1ccc(C(F)(F)F)cc1)N1CCN(C2(C)CCN(C(=O)c3c(C)ncnc3C)CC2)C[C@H]1C`: the Potency is 11.2 µM (active).

In the case of `CC(=O)[C@@]1(O)CC[C@H]2[C@@H]3C=C(Cl)C4=CC(=O)CC[C@]4(C)[C@H]3CC[C@@]21C`, the Potency is 12.6 µM (active).

Take `Nc1ncnc(Nc2ccc(Cl)cc2)n1`: the Potency was 35.5 µM (active).

Take `CCC(=O)OCC(=O)[C@@]1(OC(=O)CC)[C@H](C)C[C@H]2[C@@H]3CCC4=CC(=O)C=C[C@]4(C)[C@@]3(F)[C@@H](O)C[C@@]21C`: the Potency is 17.8 µM (active).

Consider `CC(=O)O[C@H]1CC[C@@]2(C)C(=CC[C@@H]3[C@@H]2CC[C@]2(C)C(c4cccnc4)=CC[C@@H]32)C1`, for which the Potency is 11.2 µM (active).

As to `C/C(=C(\CCOC(=O)c1ccccc1)SS/C(CCOC(=O)c1ccccc1)=C(/C)N(C=O)Cc1cnc(C)nc1N)N(C=O)Cc1cnc(C)nc1N`, the Potency is 35.5 µM (active).

`CCC(=O)Oc1ccc2c(c1)CC[C@@H]1[C@@H]2CC[C@]2(C)[C@@H](OC(=O)CC)CC[C@@H]12`: the Potency was 12.6 µM (active).

Regarding `CC#CCC(C)[C@H](O)/C=C/[C@@H]1[C@H]2C/C(=C/CCCC(=O)O)C[C@H]2C[C@H]1O` (some centres not stated), the Potency was 17.8 µM (active).

Regarding `CN1CCN(C2=Nc3ccccc3Cc3ccccc32)CC1`, the Potency is 31.6 µM (active).

For the compound `CS(=O)(=O)OCCCNCCCOS(C)(=O)=O`, the Potency was 39.8 µM (active).

Take `CCOC(=O)Nc1ccc2c(c1)N(C(=O)CN(C)C)c1ccccc1CC2`: the Potency is 44.7 µM (active).

The next assay has as its system astro (control astrocytes). The description is as above. Conditions: viability, ATP luminescence, 48 h; series mostly up to 45.9 µM; activity, negative = cell killing: at the top concentration. The method, boiled down:
as §1
Regarding `CCOC(=O)COc1ccc2c(C)c(CCN(CC)CC)c(=O)oc2c1`, the “activity, negative = cell killing” value was 4.1%.

`COc1cc2c(c(OC)c1OC)-c1c(cc3c(c1OC)OCO3)C[C@@H](C)[C@](C)(O)C2`: the Potency entry is “inactive”.

For `Cn1nnnc1SCC1=C(C(=O)O)N2C(=O)[C@@H](NC(=O)[C@H](OC=O)c3ccccc3)[C@H]2SC1`, the “activity, negative = cell killing” value is 6.08%.

Consider `COC[C@H](c1ccc(C(F)(F)F)cc1)N1CCN(C2(C)CCN(C(=O)c3c(C)ncnc3C)CC2)C[C@H]1C`, for which the “activity, negative = cell killing” value is -14%.

In the case of `CC1(C)S[C@@H]2[C@H](NC(=O)C(C(=O)Oc3ccc4c(c3)CCC4)c3ccccc3)C(=O)N2[C@H]1C(=O)O` (some centres not stated), the “activity, negative = cell killing” value was -3.14%.
